Experimental data as given in PubChem BioAssay (NCATS).
Values joined by “and” are separate entries in the source; they are usually repeats but may differ in a detail not shown here. Equal values may be shown once. Results filed as inconclusive are left out. Where a call stands in place of a potency, no number is given. Where a structure was tested more than once in an assay, its records may differ in their call. Active and inactive are the calls of the source. Unless noted, calls follow the shape of the dose curve; as a rule, active = well fitted curve in the direction sought with a large enough effect; inconclusive = small, poorly fitted or top-dose-only effect, or another doubt; inactive = no such curve, though single readings can be large; an effect the other way counts as inactive or inconclusive.

How the values were obtained:
[1] = target: Cytochrome P450 1A2 (Homo sapiens) (UniProt P05177); experiment: p450-cyp1a2 (AID 410; calls by dose curve; also: potency is read from the fitted curve at half-maximal effect)
Sequence of Cytochrome P450 1A2 (Homo sapiens) (P05177 whole entry, looked up): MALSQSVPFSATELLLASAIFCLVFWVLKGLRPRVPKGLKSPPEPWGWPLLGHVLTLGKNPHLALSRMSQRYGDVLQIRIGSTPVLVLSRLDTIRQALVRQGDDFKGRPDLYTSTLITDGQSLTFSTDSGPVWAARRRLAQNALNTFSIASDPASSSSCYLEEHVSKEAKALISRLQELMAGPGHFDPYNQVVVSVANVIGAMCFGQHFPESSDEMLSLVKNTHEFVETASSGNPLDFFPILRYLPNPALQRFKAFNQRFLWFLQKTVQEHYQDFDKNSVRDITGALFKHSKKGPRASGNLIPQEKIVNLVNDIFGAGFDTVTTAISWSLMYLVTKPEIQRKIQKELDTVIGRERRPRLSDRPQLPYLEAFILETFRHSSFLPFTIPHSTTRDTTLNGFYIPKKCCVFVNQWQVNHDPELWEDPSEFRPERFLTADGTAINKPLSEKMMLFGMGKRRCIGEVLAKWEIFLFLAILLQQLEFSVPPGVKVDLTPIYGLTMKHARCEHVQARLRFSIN
How it was run: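 Luminescent demethylation readout: Luciferin-ME (100uM, equal to Km) turned over by 20nM CYP1A2 for 60 min at room temperature after NADPH regeneration addition, following 10 min compound preincubation. Normalization used 57 uM furafylline as full inhibition.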

[2] = target: Glucocorticoid receptor (Homo sapiens) (UniProt P04150); experiment: GR-GFP Redistribution (AID 450;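 active = compounds whose dose series gives a full or clear partial fitted curve of increased nuclear translocation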; also: potency is read from the fitted curve at half-maximal effect); conditions: U2OS GR-GFP nuclear translocation, laser cytometry, 2 h
Sequence of Glucocorticoid receptor (Homo sapiens) (P04150 whole entry, looked up, the tested form may be a part): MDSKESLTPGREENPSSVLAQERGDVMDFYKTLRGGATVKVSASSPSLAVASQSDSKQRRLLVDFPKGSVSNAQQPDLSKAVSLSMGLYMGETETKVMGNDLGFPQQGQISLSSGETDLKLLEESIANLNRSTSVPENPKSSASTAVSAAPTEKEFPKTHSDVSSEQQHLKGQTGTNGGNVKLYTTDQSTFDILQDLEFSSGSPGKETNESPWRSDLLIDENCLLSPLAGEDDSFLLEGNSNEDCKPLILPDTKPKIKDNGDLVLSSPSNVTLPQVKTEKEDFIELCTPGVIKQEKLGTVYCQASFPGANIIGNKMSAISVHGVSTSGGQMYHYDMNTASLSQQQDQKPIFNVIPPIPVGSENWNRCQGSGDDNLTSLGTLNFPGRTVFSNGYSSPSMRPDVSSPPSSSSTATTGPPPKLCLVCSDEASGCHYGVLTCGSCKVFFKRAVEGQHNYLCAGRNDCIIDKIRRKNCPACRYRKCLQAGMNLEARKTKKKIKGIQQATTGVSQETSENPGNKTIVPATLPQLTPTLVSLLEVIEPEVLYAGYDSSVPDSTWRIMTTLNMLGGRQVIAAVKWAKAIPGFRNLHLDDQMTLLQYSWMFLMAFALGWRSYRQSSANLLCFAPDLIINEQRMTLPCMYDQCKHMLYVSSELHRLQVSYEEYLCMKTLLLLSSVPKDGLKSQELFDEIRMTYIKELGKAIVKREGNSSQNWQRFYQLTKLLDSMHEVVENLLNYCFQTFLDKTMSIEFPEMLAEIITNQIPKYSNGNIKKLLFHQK

[3] = target: Glucocorticoid receptor (Homo sapiens) (UniProt P04150); experiment: GR-EFC Redistribution (AID 451; calls by dose curve; also: potency is read from the fitted curve at half-maximal effect); conditions: CHO-K1 GR-EFC translocation, beta-gal luminescence, 2 h
How it was run: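 Translocation of GR-ED fusion to nuclear EA restores b-gal, read by luminescence after 1 h room-temperature detection. Engineered CHO-K1 biosensor cells, 1,000/well, exposed 2 h at 37 C to titrations up to 46 uM final.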

[4] = target: Mitogen-activated protein kinase 10 (Mus musculus) (UniProt Q61831); experiment: JNK3 AlphaScreen Assay (AID 530; active = well fitted curve in either direction with a large enough effect, not every such curve was filed as active;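 also: kinase came from lysate of stimulated human HepG2 cells; signal reports phosphorylation of biotinylated GST-cJun 1-79 at Ser73 with 10 µM ATP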)
How it was run: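 qHTS titrations with 15 min compound pre-incubation before adding ATP (10 uM final). Read-out: AlphaScreen of Ser73-phosphorylated biotin-GST-cJun using HepG2 lysate JNK3 activated by IL-1β and TNFα.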

[5] = target: 3',5'-cyclic-AMP phosphodiesterase 4B (Homo sapiens) (UniProt Q07343); experiment: qHTS Assay for Inhibitors of PDE-IV (AID 607; active = well fitted activation curve with a large enough effect in the main read-out, with a control signal flat, not every such curve was filed as active)
Sequence of 3',5'-cyclic-AMP phosphodiesterase 4B (Homo sapiens) (Q07343 whole entry, looked up): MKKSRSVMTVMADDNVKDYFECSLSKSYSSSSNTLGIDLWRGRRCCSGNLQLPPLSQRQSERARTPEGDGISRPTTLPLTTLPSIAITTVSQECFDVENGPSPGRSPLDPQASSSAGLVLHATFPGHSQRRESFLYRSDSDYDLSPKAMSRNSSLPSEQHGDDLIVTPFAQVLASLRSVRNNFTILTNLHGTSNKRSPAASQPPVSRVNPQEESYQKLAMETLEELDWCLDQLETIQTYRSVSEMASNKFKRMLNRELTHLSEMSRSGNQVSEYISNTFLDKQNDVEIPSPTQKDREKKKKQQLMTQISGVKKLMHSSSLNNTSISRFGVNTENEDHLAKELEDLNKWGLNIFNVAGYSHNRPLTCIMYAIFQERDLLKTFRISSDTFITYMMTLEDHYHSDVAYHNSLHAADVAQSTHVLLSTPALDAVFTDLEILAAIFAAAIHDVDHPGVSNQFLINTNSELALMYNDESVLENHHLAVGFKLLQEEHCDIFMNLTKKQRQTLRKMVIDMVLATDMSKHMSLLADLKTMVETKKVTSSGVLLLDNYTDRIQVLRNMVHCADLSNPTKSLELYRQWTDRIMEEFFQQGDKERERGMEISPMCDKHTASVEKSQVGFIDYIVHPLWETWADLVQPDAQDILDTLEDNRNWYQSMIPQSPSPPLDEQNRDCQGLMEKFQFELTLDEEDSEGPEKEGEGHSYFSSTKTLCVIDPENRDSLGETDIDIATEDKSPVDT
How it was run: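 The readout is membrane depolarisation from a cAMP-sensing CNG channel, detected with a potential dye at ex 535/em 590. Cells were HEK293-derived (endogenous PDE-IV) at 1000 cells/well, titrated up to 22.9 uM final.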

[6] = target: Ubiquitin carboxyl-terminal hydrolase 1 (Homo sapiens) (UniProt O94782); experiment: Inhibitors of USP1/UAF1: Pilot qHTS (AID 504865);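 also: rhodamine fluorescence freed from ubiquitin-rhodamine substrate followed over time; top concentration of the series differs between compounds; nearly all actives have a fitted effect of over 35% in size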
Sequence of Ubiquitin carboxyl-terminal hydrolase 1 (Homo sapiens) (O94782 whole entry, looked up): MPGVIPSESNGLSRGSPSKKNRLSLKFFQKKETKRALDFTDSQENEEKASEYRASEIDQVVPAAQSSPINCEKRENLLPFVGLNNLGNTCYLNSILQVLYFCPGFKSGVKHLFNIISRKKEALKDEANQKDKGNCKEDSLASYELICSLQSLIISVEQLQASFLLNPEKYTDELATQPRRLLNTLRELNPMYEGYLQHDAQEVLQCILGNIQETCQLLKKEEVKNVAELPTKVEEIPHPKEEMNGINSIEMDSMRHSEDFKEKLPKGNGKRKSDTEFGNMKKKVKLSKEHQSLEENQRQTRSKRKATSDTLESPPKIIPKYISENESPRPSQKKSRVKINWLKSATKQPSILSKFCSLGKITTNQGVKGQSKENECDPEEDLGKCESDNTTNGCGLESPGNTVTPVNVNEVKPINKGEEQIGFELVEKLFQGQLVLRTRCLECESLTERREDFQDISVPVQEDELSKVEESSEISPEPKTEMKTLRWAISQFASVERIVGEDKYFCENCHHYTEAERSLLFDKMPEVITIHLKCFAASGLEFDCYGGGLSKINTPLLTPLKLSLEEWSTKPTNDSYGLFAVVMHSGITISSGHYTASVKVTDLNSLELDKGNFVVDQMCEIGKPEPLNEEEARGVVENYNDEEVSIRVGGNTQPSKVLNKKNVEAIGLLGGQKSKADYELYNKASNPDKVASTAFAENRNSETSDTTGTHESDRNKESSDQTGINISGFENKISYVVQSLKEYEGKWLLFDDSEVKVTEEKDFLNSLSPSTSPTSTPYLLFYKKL
How it was run: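 Kinetic fluorescence assay: 1nM USP1/UAF1, 15 min compound preincubation, then 150nM Ub-Rho; 480/540 nm.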

[7] = target: DNA dC->dU-editing enzyme APOBEC-3G (Homo sapiens) (UniProt Q9HC16); experiment: qHTS for inhibitors of Vif-A3G interactions: Validation (AID 588379)
Sequence of DNA dC->dU-editing enzyme APOBEC-3G (Homo sapiens) (Q9HC16 whole entry, looked up): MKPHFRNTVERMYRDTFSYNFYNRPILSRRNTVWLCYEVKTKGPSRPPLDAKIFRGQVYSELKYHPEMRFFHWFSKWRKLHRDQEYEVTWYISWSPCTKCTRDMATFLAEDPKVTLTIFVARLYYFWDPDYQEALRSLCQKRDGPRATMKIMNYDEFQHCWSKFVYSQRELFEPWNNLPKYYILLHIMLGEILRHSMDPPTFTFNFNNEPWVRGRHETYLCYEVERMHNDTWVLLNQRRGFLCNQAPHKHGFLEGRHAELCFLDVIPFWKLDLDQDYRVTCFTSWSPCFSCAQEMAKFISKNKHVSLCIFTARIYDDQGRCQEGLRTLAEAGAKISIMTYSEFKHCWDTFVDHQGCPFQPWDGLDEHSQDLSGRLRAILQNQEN
How it was run: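 Yellow fluorescence (Ex 488, Em 500-530) of Vif-coexpressing HeLa A3G-eYFP cells, scanned by Acumen cytometer, reports blocked A3G degradation. Cells plated at 700/well overnight at 37 deg C before compound addition, then a further overnight compound incubation at 37 deg C.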

[8] = system: Zika virus NS2B-NS3 protease; experiment: Primary screen GU AMC qHTS for Zika virus inhibitors (AID 1347154); also: nearly all actives have a fitted effect of over 70% in size
How it was run: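 Fluorogenic AMC-substrate cleavage by noncovalent NS2B-NS3 protease complex (25 nM, pH 8.0 Tris buffer with Tween 20) followed for 15 minutes at room temperature (~20% conversion). Percent inhibition from ex340/em450 signal change, fitted by 4-parameter Hill equation.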

[9] = Primary qHTS for small molecule stabilizers of the endoplasmic reticulum resident proteome: Secreted ER Calcium Modulated Protein (SERCaMP) assay (AID 1508630)
How it was run: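 The SH-SY5Y reporter protocol was run at 3 concentrations up to 38.3 uM (primary) or 11 concentrations (follow-up): 16 h compound, 100 nM thapsigargin for 4 h, then extracellular luciferase luminescence.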

[10] = AP1 Signaling Pathway (AID 357; active = well fitted curve in either direction with a large enough effect, not every such curve was filed as active;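 also: ME-180 reporter cells stimulated with EGF at its EC50 level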); conditions: ME-180 AP-1-bla reporter, EGF-induced, beta-lactamase ratio, 5 h; at 38 µM (top of the series)
How it was run: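 First, ME-180 AP-1-bla cells were cultured overnight at 37 °C in low-serum Opti-MEM. Next, titrated compounds with EC50 EGF were incubated 5 hours. Finally, CCF4 was added for 2.5 hours and the 460/530 nm ratio recorded.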

[11] = NFAT Signaling Pathway (AID 444; active = well fitted curve in either direction with a large enough effect, not every such curve was filed as active;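 also: carbachol stimulus at about its EC50 of 1 µM final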); conditions: Jurkat NFAT-bla M1, carbachol, beta-lactamase ratio, 5 h; at 38 µM (top of the series)
How it was run: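 Read-out: CCF4 FRET ratio (460 nm/530 nm) after 1 h RT dye loading, used for %activity and AC50 from titration series. Cells: Jurkat NFAT-β-lactamase/M1 line, treated with compound plus 1 uM carbachol for 5 h, 37 °C.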

[12] = Stat Signaling Pathway (AID 446; active = well fitted curve in either direction with a large enough effect, not every such curve was filed as active;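 also: ME-180 cervical cancer cells given 40 pM IL-6 alongside compound; SIE-controlled beta-lactamase reporter measured as 460/530 nm FRET emission ratio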); conditions: ME-180 (cervical carcinoma) SIE beta-lactamase reporter, IL-6 stimulated, 5 h; at 38 µM (top of the series)
How it was run: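 Emission at 460 and 530 nm (excitation 405 nm) reports SIE-controlled beta-lactamase in ME-180 cells. Cells received compound with 40 pM IL-6 for 5 hrs at 37 C; data scaled between 300 pM IL-6 and 125 nM JAK-inhibitor controls.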

[13] = target: Guanine nucleotide-binding protein G(i) subunit alpha-1 (Homo sapiens) (UniProt P63096); experiment: qHTS Assay for Inhibitors of RGS12 GoLoco Motif Activity (Green Fluorophore) (AID 879);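 also: negative values mean loss of peptide binding seen as reduced polarization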
Sequence of Guanine nucleotide-binding protein G(i) subunit alpha-1 (Homo sapiens) (P63096 whole entry, looked up): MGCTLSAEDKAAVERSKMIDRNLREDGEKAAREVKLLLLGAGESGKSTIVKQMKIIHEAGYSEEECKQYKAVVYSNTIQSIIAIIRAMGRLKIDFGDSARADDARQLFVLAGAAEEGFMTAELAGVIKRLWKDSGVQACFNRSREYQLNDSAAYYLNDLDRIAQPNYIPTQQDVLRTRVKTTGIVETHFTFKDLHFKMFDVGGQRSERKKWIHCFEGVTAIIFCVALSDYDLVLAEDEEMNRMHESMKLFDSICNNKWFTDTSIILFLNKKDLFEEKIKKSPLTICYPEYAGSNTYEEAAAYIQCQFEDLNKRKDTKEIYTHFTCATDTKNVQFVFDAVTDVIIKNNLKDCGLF
How it was run: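 A drop in FITC polarization marked displacement of the FITC-tagged RGS12 GoLoco peptide (10 nM) from Gαi1 (50 nM). Compounds were incubated 10 min at room temperature in Tris pH 7.5 buffer containing 150 mM NaCl, 0.1 mM GDP and 0.05% NP40; unlabeled peptide titration served as control.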

[14] = target: Muscarinic acetylcholine receptor M1 (Rattus norvegicus) (UniProt P08482); experiment: qHTS Assay for Antagonists of Acetylcholine Muscarinic M1 Receptor: Measurement of IP-One Response (AID 944); also: nearly all actives have a fitted effect of over 75% in size
Sequence of Muscarinic acetylcholine receptor M1 (Rattus norvegicus) (P08482 whole entry, looked up): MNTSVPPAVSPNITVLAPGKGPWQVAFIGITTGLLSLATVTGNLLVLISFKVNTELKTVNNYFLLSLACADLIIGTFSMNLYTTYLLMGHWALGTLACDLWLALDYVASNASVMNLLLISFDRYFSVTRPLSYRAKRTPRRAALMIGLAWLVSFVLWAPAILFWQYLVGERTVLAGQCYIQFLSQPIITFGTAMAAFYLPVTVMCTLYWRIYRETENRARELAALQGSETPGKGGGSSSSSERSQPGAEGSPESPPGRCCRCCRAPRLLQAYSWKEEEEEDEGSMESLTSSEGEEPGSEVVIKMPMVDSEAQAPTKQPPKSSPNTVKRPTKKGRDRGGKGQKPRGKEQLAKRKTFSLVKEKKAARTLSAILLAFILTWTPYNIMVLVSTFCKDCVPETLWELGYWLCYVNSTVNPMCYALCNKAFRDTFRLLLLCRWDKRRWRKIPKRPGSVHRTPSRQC
How it was run: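 IP1 accumulation measured via TR-FRET between d2-IP1 and Eu-cryptate anti-IP1 antibody after carbachol (200 nM, EC80) stimulation for 30 min; rat M1-transfected CHO cells received compound 10 min before agonist.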

[15] = target: Pyruvate kinase (Leishmania mexicana) (UniProt Q27686); experiment: qHTS Validation Assay for Inhibitors of Leishmania Mexicana Pyruvate Kinase (AID 945)
Sequence of Pyruvate kinase (Leishmania mexicana) (Q27686 2-499 E452W): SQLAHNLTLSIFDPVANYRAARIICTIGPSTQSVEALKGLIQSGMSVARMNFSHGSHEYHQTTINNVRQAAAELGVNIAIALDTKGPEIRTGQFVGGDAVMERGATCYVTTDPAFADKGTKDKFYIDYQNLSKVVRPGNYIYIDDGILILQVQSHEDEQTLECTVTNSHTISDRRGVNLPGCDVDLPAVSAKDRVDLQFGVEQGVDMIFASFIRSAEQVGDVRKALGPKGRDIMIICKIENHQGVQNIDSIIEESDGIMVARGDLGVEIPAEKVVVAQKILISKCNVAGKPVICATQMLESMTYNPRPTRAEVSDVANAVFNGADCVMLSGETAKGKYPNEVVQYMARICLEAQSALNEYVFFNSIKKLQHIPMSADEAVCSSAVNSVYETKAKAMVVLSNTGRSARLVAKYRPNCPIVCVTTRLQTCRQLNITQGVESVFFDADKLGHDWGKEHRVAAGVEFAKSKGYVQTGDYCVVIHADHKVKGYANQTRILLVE
How it was run: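 LmPYK E451W 0.2 nM; 0.5 mM PEP, 0.1 mM ADP, 7 mM MgCl2, 50 mM KCl, imidazole pH 7.2, 0.01% Tween 20, 0.05% BSA; 1 h RT; PKLight luminescence; DMSO-normalized.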

[16] = target: Pyruvate kinase PKM (Homo sapiens) (UniProt P14618); experiment: qHTS Assay for Activators of Human Muscle Pyruvate Kinase (AID 954; active = well fitted curve in the direction sought with a large enough effect, not every such curve was filed as active)
How it was run: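 PKM2, human, >95% pure, 0.1 nM; PEP 0.5 mM (Km), ADP 0.1 mM; 50 mM imidazole pH 7.2, 50 mM KCl, 0.01% Tween 20, 0.05% BSA; 1 h RT; luciferase luminescence readout.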

[17] = target: Alpha-galactosidase A (Homo sapiens) (UniProt P06280); experiment: Counterscreen for Glucocerebrosidase Inhibitors: qHTS Assay for Human alpha-Galactosidase at pH 4.5 (AID 992)
Sequence of Alpha-galactosidase A (Homo sapiens) (P06280 whole entry, looked up): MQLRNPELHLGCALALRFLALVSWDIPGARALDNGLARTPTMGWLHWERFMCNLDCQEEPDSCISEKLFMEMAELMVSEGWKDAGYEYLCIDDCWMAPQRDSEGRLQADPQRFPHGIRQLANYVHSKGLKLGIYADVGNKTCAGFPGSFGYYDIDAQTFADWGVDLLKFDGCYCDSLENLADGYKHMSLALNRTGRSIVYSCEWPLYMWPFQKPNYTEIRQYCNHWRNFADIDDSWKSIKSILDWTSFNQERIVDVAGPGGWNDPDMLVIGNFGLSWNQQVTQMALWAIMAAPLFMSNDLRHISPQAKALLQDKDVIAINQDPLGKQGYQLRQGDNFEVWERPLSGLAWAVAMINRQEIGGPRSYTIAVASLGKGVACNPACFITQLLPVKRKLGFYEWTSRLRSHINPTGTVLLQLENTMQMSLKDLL
How it was run: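 Fluorogenic 4-MU alpha-D-galactoside (80 uM) hydrolysis, 2 nM enzyme, pH 4.5 citrate buffer + 0.005% Tween-20; 20 min RT; NaOH/glycine pH 10 stop; Ex365/Em440. Compounds titrated 0.7 nM–77 uM; Hill-equation AC50.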

[18] = target: alpha-glucosidase (Oryza sativa, rice) (UniProt Q653V4); experiment: Counterscreen for Glucocerebrosidase Inhibitors: qHTS Assay for Rice alpha-Glucosidase at pH 5.0 (AID 997)
How it was run: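 Endpoint fluorogenic assay at pH 5.0: compounds (0.7 nM to 77 uM) titrated against 4 nM rice enzyme and 400 uM 4-MU-alpha-glucoside for 20 min at room temperature; NaOH/glycine stop, read ex 365/em 440 nm, Hill-fitted AC50.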

[19] = NCATS anti-infectives library activity on HEK293 viability as a counter-qHTS vs the C. elegans viability qHTS (AID 1745854)
How it was run: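 Cytotoxicity counter-screen to a worm viability qHTS: CellTiter-Glo luminescence read 10 min after reagent addition. Compounds (final up to 41.7 uM, a 1:5 dilution series) incubated 24 hr at 37C with 1,500 HEK293 cells per well; digitonin control.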

| SMILES | Potency [1] | Potency [2] | Potency [3] | Potency [4] | Potency [5] | Potency [6] | Potency [7] | Potency [8] | Potency [9] | activity change, negative = inhibition [10] | activity change, negative = inhibition [11] | activity, negative = inhibition [12] | outcome [13] | Potency [14] | Potency [15] | outcome [16] | outcome [17] | outcome [18] | outcome [19] |
| --- | --- | --- | --- | --- | --- | --- | --- | --- | --- | --- | --- | --- | --- | --- | --- | --- | --- | --- | --- |
| CCn1c(=O)[nH]c2ccccc21 | 31.6 µM (active) | > 46 µM (inactive) | > 46 µM (inactive) | inactive | inactive | inactive | inactive | inactive | inactive |  |  |  |  |  |  |  |  |  |  |
| COc1ccc2[nH]c(I)c(CCNC(C)=O)c2c1 |  | > 46 µM (inactive) | > 46 µM (inactive) | inactive | inactive |  | inactive | inactive | inactive | -7.67% (inactive) | -1.64% (inactive) | 3.36% (inactive) |  |  |  |  |  |  |  |
| C[C@@H]1CCN=C(N)S1 | inactive and 39.8 µM (active) | > 46 µM (inactive) | > 46 µM (inactive) | inactive | inactive |  | inactive | inactive | inactive | 12.9% (inactive) | 2.83% (inactive) | 9.1% (inactive) | inactive | inactive | inactive | inactive | inactive | inactive |  |
| OCCOCCN1CCN(Cc2cccc(Oc3ccccc3)c2)CC1 |  |  |  |  |  |  |  | inactive | inactive |  |  |  |  |  |  |  |  |  | inactive |
